# Laboratory results: article PMC7862700, “An all-to-all approach to the identification of sequence-specific readers for epigenetic DNA modifications on cytosine”
# Assays:
# Test in all cases: DAPPL (digital affinity profiling via proximity ligation, sequencing); 10 mM Tris-HCl pH 7.5, 50 mM NaCl, 1 mM DTT, 4% glycerol, room temperature, 30 min; GST-TFs on glutathione beads, 16-mer random dsDNA library, 0.1% formaldehyde crosslink after washing; high values mean tight binding
# FLI1 = target: T1, FLI1 (Homo sapiens, UniProt Q01543 1-452); conditions: protein: recombinant; tags: N-terminal GST; dsDNA, one strand shown
# T1 sequence: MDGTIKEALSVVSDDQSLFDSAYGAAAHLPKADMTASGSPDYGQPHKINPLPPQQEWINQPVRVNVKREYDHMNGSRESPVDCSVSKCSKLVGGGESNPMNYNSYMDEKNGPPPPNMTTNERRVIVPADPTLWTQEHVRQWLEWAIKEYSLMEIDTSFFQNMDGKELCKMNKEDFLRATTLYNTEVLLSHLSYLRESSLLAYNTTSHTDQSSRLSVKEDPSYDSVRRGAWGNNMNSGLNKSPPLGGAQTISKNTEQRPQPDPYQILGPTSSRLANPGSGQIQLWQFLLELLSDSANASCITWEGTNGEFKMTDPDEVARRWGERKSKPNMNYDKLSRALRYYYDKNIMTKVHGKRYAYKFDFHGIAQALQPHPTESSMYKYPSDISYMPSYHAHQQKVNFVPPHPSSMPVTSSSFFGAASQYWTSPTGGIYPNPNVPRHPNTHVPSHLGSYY
# Procedure, shortened: (§1)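 Human transcription factors were made in yeast as GST fusions, captured on glutathione beads and barcoded with DNA. With a tag-only sample included, the pool was incubated with 200 nmole of a random double-stranded 16-mer DNA library in Tris/NaCl/DTT/glycerol buffer at room temperature for 30 min, then crosslinked with 0.1% formaldehyde after washing, ligated by proximity, amplified and sequenced. For binding signal, each hexamer's read frequency for a factor is divided by its frequency for the tag-only sample.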
# ELK1 = target: T2, ELK1 (Homo sapiens, UniProt P19419 1-428); conditions: protein: recombinant; tags: N-terminal GST; dsDNA, one strand shown
# T2 sequence: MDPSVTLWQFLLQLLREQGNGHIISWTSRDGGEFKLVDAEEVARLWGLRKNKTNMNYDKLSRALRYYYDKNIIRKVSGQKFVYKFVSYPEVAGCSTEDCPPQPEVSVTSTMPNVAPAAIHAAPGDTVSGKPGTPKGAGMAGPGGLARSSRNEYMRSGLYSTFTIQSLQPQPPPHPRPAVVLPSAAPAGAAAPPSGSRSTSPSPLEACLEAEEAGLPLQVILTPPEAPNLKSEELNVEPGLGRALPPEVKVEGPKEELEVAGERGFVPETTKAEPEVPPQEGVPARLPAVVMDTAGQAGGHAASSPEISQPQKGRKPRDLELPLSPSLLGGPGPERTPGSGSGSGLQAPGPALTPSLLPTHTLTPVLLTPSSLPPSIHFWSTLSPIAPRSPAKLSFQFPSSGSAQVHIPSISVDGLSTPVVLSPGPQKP
# Procedure, shortened: as §1
# GABPA = target: T3, GABPA (Homo sapiens, UniProt Q06546 1-454); conditions: protein: recombinant; tags: N-terminal GST; dsDNA, one strand shown
# T3 sequence: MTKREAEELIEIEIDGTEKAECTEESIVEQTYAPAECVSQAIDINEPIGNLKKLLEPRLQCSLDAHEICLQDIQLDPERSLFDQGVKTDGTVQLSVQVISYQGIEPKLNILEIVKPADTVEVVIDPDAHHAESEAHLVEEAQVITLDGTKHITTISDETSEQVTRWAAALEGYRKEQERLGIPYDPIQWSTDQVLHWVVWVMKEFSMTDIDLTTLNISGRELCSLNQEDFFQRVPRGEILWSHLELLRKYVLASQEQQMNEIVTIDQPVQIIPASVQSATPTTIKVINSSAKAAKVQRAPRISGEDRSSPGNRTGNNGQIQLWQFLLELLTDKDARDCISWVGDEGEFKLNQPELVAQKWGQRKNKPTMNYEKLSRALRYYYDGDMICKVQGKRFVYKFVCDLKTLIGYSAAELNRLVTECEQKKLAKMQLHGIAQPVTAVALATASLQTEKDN
# Procedure, shortened: as §1
# ERG = target: T4, ERG (Homo sapiens, UniProt P11308 1-479); conditions: protein: recombinant; tags: N-terminal GST; dsDNA, one strand shown
# T4 sequence: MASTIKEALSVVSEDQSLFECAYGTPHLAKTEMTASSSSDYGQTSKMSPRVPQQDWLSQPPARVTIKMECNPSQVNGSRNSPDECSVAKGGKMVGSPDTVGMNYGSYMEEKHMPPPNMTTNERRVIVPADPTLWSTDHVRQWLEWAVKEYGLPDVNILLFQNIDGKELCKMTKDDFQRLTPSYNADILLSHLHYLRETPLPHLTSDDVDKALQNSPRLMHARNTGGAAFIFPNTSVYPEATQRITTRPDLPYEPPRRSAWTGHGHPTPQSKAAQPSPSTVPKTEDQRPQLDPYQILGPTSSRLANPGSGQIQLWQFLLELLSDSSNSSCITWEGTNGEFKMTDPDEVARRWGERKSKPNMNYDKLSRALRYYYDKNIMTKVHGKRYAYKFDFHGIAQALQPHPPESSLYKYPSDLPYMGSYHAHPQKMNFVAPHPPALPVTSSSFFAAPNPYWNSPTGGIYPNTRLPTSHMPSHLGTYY
# Procedure, shortened: as §1
# ELF1 = ELF1 (Homo sapiens, UniProt P32519 1-619); conditions: protein: recombinant; tags: N-terminal GST; dsDNA, one strand shown
# Procedure, shortened: as §1
# EHF = target: T5, EHF (Homo sapiens, UniProt Q9NZC4 1-300); conditions: protein: recombinant; tags: N-terminal GST; dsDNA, one strand shown
# T5 sequence: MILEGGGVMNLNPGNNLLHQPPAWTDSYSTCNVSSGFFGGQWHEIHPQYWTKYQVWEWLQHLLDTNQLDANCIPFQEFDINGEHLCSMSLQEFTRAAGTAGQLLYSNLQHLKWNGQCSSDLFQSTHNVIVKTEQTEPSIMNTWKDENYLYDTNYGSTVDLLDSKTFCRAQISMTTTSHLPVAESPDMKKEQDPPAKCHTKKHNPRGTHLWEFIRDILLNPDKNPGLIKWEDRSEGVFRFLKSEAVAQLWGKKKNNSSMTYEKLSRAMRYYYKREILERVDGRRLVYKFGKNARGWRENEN
# Procedure, shortened: as §1
# SPI1 = SPI1 (Homo sapiens, UniProt P17947 1-270); conditions: protein: recombinant; tags: N-terminal GST; dsDNA, one strand shown
# Procedure, shortened: as §1
# SPIB = SPIB (Homo sapiens, UniProt Q01892 1-262); conditions: protein: recombinant; tags: N-terminal GST; dsDNA, one strand shown
# Procedure, shortened: as §1
# ELK3 = target: T6, ELK3 (Homo sapiens, UniProt P41970 1-407); conditions: protein: recombinant; tags: N-terminal GST; dsDNA, one strand shown
# T6 sequence: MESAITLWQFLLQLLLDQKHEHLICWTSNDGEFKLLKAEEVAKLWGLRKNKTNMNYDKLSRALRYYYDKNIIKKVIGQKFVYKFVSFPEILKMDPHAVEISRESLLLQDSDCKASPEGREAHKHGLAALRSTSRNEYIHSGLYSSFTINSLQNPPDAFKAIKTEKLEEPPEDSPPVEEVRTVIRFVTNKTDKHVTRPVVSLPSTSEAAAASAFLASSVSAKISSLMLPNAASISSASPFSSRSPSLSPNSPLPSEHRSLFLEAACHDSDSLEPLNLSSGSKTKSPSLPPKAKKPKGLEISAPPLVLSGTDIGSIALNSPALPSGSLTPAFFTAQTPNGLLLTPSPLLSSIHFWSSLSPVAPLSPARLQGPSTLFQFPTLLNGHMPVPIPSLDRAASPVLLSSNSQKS
# Procedure, shortened: as §1
# FEV = target: T7, FEV (Homo sapiens, UniProt Q99581 1-238); conditions: protein: recombinant; tags: N-terminal GST; dsDNA, one strand shown
# T7 sequence: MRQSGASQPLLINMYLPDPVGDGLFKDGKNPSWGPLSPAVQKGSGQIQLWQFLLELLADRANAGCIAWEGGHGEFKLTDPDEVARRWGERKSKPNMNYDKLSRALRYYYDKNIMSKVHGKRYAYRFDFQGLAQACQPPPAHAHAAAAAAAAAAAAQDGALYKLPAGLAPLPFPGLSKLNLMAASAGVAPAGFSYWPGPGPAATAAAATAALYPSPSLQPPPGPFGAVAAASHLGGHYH
# Procedure, shortened: as §1
# ETV5 = ETV5 (Homo sapiens, UniProt P41161 1-510); conditions: protein: recombinant; tags: N-terminal GST; dsDNA, one strand shown
# Procedure, shortened: as §1
# HSF1 = HSF1 (Homo sapiens, UniProt Q00613 1-529); conditions: protein: recombinant; tags: N-terminal GST; chain copies: 3; dsDNA, one strand shown
# Procedure, shortened: as §1
# SPIC = target: T8, SPIC (Homo sapiens, UniProt Q8N5J4 1-248); conditions: protein: recombinant; tags: N-terminal GST; dsDNA, one strand shown
# T8 sequence: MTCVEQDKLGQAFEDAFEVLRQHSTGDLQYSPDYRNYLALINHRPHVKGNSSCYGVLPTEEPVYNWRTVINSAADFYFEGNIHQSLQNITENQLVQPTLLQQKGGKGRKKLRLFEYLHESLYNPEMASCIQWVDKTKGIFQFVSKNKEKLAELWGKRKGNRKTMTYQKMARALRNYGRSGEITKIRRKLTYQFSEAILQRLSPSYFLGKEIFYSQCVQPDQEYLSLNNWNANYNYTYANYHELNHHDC
# Procedure, shortened: as §1
# ELF4 = ELF4 (Homo sapiens, UniProt Q99607 1-663); conditions: protein: recombinant; tags: N-terminal GST; dsDNA, one strand shown
# Procedure, shortened: as §1
# ELK4 = target: T9, ELK4 (Homo sapiens, UniProt P28324-2 1-405); conditions: protein: recombinant; tags: N-terminal GST; dsDNA, one strand shown
# T9 sequence: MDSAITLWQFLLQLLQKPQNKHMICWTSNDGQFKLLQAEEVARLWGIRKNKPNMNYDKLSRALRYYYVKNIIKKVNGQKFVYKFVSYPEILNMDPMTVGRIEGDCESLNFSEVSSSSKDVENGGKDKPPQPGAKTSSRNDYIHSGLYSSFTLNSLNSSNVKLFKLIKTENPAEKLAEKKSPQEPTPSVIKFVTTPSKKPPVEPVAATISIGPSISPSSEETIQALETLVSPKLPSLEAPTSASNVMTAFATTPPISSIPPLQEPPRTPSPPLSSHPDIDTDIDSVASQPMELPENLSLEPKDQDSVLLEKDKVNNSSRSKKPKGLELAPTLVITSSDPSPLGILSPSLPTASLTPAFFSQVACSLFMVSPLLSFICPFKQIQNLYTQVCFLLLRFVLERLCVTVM
# Procedure, shortened: as §1
# ETV2 = target: T10, ETV2 (Homo sapiens, UniProt O00321 1-342); conditions: protein: recombinant; tags: N-terminal GST; dsDNA, one strand shown
# T10 sequence: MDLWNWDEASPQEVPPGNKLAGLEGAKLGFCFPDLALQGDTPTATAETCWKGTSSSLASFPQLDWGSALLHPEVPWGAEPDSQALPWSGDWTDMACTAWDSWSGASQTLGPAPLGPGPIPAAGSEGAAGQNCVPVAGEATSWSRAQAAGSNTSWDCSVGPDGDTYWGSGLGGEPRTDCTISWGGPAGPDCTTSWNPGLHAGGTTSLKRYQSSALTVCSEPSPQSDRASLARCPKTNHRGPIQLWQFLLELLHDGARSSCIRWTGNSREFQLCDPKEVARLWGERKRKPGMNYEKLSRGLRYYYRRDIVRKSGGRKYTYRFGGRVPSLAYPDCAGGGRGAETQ
# Procedure, shortened: as §1
# ELF3 = target: T11, ELF3 (Homo sapiens, UniProt P78545 1-371); conditions: protein: recombinant; tags: N-terminal GST; dsDNA, one strand shown
# T11 sequence: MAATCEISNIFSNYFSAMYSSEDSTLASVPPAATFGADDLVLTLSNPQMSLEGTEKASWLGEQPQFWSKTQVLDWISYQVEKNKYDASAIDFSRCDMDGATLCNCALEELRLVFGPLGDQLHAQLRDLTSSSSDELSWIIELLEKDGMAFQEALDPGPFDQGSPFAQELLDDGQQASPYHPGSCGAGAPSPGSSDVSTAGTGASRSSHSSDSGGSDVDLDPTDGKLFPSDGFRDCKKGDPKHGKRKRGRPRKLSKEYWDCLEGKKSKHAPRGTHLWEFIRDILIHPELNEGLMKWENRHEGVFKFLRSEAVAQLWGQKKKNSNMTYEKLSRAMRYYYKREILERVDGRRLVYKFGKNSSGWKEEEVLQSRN
# Procedure, shortened: as §1
# CRX = CRX (Homo sapiens, UniProt O43186 1-299); conditions: protein: recombinant; tags: N-terminal GST; dsDNA, one strand shown
# Procedure, shortened: as §1
# ETV1 = ETV1 (Homo sapiens, UniProt P50549 1-477); conditions: protein: recombinant; tags: N-terminal GST; dsDNA, one strand shown
# Procedure, shortened: as §1
# Chain of SPIB (Q01892 whole entry): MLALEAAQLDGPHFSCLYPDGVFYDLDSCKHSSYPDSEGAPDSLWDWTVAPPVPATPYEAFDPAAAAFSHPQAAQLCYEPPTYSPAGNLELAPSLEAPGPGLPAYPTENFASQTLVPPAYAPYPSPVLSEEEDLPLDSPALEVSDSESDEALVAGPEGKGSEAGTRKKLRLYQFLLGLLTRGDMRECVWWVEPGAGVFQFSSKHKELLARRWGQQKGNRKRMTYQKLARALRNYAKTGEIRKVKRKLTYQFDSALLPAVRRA
# Chain of ELF4 (Q99607 whole entry): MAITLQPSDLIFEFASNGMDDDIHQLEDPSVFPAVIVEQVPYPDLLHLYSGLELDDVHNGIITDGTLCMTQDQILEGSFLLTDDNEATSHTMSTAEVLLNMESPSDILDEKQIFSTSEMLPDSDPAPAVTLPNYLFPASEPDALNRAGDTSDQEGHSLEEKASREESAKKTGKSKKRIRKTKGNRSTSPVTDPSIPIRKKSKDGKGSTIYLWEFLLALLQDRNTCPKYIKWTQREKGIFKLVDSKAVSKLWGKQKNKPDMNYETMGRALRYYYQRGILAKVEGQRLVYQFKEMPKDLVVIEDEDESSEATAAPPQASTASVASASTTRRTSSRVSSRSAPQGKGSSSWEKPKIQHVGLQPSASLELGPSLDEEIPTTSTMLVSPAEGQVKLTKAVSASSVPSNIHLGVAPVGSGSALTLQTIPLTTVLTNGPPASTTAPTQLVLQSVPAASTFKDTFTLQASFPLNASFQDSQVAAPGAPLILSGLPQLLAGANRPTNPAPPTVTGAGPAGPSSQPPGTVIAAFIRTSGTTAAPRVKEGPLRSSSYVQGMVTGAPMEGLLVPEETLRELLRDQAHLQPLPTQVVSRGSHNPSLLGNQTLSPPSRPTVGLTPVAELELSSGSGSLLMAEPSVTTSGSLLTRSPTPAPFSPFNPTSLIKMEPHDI
# Chain of ETV5 (P41161 whole entry): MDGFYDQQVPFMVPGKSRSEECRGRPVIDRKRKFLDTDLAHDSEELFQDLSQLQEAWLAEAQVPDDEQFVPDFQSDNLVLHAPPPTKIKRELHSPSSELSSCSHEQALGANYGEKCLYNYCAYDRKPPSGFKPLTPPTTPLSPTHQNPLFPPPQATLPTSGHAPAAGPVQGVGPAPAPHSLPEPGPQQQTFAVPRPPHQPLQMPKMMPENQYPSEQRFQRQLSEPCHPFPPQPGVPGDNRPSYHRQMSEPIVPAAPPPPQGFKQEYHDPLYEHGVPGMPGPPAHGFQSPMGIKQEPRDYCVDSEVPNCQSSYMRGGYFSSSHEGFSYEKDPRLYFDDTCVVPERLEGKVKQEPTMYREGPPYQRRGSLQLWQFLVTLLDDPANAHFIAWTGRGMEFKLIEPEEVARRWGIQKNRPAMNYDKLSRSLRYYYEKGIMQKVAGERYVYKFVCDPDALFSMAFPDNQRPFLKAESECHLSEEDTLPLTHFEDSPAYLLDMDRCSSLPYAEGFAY
# Chain of HSF1 (Q00613 whole entry): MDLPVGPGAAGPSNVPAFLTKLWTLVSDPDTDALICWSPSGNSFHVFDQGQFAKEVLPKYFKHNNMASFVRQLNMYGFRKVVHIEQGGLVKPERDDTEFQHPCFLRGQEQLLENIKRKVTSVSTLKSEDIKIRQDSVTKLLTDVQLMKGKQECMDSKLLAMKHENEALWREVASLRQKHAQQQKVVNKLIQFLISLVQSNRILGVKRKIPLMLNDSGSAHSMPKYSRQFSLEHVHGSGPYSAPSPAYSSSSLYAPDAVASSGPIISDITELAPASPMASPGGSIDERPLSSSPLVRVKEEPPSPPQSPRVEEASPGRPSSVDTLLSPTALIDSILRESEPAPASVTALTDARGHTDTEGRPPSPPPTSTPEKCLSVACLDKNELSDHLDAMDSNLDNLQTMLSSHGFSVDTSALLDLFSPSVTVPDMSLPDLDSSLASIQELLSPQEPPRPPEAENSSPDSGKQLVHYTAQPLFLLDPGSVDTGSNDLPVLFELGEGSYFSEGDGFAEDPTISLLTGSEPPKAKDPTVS
# Chain of CRX (O43186 whole entry): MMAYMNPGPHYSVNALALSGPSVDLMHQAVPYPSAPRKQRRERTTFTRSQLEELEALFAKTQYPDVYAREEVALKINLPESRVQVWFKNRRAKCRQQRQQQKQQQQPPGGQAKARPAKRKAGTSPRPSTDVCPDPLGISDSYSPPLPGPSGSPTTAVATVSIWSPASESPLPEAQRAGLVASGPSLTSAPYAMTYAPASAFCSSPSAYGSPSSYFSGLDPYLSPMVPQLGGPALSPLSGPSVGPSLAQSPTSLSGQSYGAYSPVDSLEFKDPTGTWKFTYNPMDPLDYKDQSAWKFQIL
# Chain of ETV1 (P50549 whole entry): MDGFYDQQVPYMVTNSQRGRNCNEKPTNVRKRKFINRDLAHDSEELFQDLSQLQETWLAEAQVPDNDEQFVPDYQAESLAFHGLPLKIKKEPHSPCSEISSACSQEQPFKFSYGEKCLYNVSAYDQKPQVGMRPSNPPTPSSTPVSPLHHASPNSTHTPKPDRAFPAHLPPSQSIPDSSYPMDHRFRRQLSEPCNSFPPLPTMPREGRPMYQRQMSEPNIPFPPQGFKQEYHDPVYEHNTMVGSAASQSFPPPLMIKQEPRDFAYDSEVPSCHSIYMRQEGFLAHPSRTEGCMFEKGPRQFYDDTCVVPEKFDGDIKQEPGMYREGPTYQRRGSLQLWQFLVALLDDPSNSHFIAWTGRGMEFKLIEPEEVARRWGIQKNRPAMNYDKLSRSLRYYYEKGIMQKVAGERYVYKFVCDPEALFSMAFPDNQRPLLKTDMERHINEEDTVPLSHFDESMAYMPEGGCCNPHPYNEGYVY
# Chain of ELF1 (P32519 whole entry): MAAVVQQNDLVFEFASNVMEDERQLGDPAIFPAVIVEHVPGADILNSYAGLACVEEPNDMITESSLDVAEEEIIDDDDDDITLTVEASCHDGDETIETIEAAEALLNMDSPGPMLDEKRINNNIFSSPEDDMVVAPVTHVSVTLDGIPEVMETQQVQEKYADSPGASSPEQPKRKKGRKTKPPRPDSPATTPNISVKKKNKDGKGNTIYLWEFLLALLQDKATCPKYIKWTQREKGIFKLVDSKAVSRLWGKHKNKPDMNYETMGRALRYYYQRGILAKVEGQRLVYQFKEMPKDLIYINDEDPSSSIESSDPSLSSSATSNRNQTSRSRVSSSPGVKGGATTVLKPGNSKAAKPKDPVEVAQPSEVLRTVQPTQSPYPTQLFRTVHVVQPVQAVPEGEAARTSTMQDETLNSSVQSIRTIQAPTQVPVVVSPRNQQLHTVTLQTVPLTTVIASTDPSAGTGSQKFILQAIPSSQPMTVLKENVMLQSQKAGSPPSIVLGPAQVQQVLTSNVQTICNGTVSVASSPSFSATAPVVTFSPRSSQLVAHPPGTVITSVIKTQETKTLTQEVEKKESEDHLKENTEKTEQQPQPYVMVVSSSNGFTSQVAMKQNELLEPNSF
sequence,measurement,setting,value
GAAGCT,binding signal,FLI1,"1.62 fold enrichment (6-mer frequency, TF over GST control)"
same,binding signal,ELK1,"1.7 fold enrichment (6-mer frequency, TF over GST control)"
same,binding signal,GABPA,"1.52 fold enrichment (6-mer frequency, TF over GST control)"
same,binding signal,ERG,"1.64 fold enrichment (6-mer frequency, TF over GST control)"
same,binding signal,ELF1,"1.44 fold enrichment (6-mer frequency, TF over GST control)"
same,binding signal,EHF,"1.69 fold enrichment (6-mer frequency, TF over GST control)"
same,binding signal,SPI1,"1.63 fold enrichment (6-mer frequency, TF over GST control)"
same,binding signal,SPIB,"1.64 fold enrichment (6-mer frequency, TF over GST control)"
same,binding signal,ELK3,"1.66 fold enrichment (6-mer frequency, TF over GST control)"
same,binding signal,FEV,"1.48 fold enrichment (6-mer frequency, TF over GST control)"
same,binding signal,ETV5,"1.62 fold enrichment (6-mer frequency, TF over GST control)"
same,binding signal,HSF1,"1.74 fold enrichment (6-mer frequency, TF over GST control)"
same,binding signal,SPIC,"1.44 fold enrichment (6-mer frequency, TF over GST control)"
same,binding signal,ELF4,"1.49 fold enrichment (6-mer frequency, TF over GST control)"
same,binding signal,ELK4,"1.69 fold enrichment (6-mer frequency, TF over GST control)"
same,binding signal,ETV2,"1.56 fold enrichment (6-mer frequency, TF over GST control)"
same,binding signal,ELF3,"1.47 fold enrichment (6-mer frequency, TF over GST control)"
same,binding signal,CRX,"1.47 fold enrichment (6-mer frequency, TF over GST control)"
same,binding signal,ETV1,"1.57 fold enrichment (6-mer frequency, TF over GST control)"
